{"source": "PubChem BioAssay AID977611", "origin": "cited, not measured here", "test": "PubChem AID 977611", "settings": "PDB protein-ligand complexes, literature Kd", "note": "The whole screen tested about 3,900 compounds, of which about 3,900 (100%) were called active. Cut-off not given; nearly all actives show Kd up to about 4200 µM. The set was probably picked from earlier hits. Some of the results follow. *1 amine or outer side, *2 acyl side, *3 side chain or, on linkers, in order; H or OH if unused. Where a SMILES comes first, the peptide text is derived from it. Square brackets hold non-standard residues; d marks the D form. Peptide text beside a SMILES is read from it. [ ]: non-standard residue; d: D form. X1 = O=C([C@H](Cc1ccc(O[P+](O)(O)O)cc1)N[*:1])[*:2]; Thr(P(OH)3+) = C[C@@H](O[P+](O)(O)O)[C@H](N)C(=O)O; Lys(Me3) = C[N+](C)(C)CCCC[C@H](N)C(=O)O; Orn(CH(NH2)2) = NC(N)NCCC[C@H](N)C(=O)O; ΔPro = O=C(O)[C@@H]1C=CCN1", "data": [{"molecule": "C[C@H](N)C(=O)N[C@@H](CCCNC(N)N)C(=O)N[C@H](C(=O)N[C@@H](CCCC[N+](C)(C)C)C(=O)N[C@@H](CCC(N)=O)C(=O)N[C@H](C(=O)N[C@@H](C)C(=O)N[C@@H](CCCNC(N)N)C(=O)N[C@@H](CCCCN)C(=O)N[C@@H](CO)C(=O)N[C@H](C=O)[C@@H](C)O)[C@@H](C)O)[C@@H](C)O", "values": [{"measurement": "Kd", "setting": "protein: Inhibitor of growth protein 4( ING4) PHD domain, PDB entry 2pnx", "result": "7.9 µM (active)"}]}, {"molecule": "C[C@H](NC(=O)[C@@H](NC(=O)[C@H](CCC(N)=O)NC(=O)[C@@H](N)CCCCN)[C@@H](C)O)C(=O)N[C@@H](CCCNC(N)N)C(=O)N[C@@H](CCCC[N+](C)(C)C)C(=O)N[C@@H](CO)C(=O)O", "note": "(H-KQTA[Orn(CH(NH2)2)][Lys(Me3)]S-OH)", "values": [{"measurement": "Kd", "setting": "protein: Chromo domain-containing protein 1, Chp1, PDB entry 3g7l", "result": "0.19 µM (active)"}]}, {"molecule": "N[C@H]1[C@H](O[C@H]2[C@H](O)[C@@H](N)[C@H](O[C@H]3[C@H](O)[C@@H](N)[C@H](O[C@H]4[C@H](O)[C@@H](N)[C@H](O[C@H]5[C@H](O)[C@@H](N)C(=O)O[C@@H]5CO)O[C@@H]4CO)O[C@@H]3CO)O[C@@H]2CO)O[C@H](CO)[C@@H](O)[C@@H]1O", "values": [{"measurement": "Kd", "setting": "protein: Ostrinia furnacalis Group I chitinase catalytic domain, PDB entry 3wqw", "result": "5.9 µM (active)"}]}, {"molecule": "N[C@@H]1[C@@H](O)[C@H](O[C@@H]2O[C@H](CO)[C@@H](O[C@@H]3O[C@H](CO)[C@@H](O[C@@H]4O[C@H](CO)[C@@H](O[C@@H]5O[C@H](CO)[C@@H](O)[C@H](O)[C@H]5N)[C@H](O)[C@H]4N)[C@H](O)[C@H]3N)[C@H](O)[C@H]2N)[C@@H](CO)O[C@H]1O", "values": [{"measurement": "Kd", "setting": "protein: Ostrinia furnacalis Group I chitinase catalytic domain, PDB entry 3wqv", "result": "6.2 µM (active)"}]}, {"molecule": "H-AQTFYVDG-OH", "values": [{"measurement": "Kd", "setting": "protein: HIV-1 protease, PDB entry 2nxm", "result": "6.4 µM (active)"}]}, {"molecule": "H-AETFYVD-OH", "values": [{"measurement": "Kd", "setting": "protein: protease, tethered dimer, PDB entry 4ep2", "result": "4.43 µM (active)"}]}, {"molecule": "H-ATFYVA-OH", "values": [{"measurement": "Kd", "setting": "protein: protease, tethered dimer, PDB entry 4eqj", "result": "2.52 µM (active)"}]}, {"molecule": "H-AEVFYVDGA-OH", "values": [{"measurement": "Kd", "setting": "protein: HIV-1 protease, PDB entry 2nxl", "result": "0.54 µM (active)"}]}, {"molecule": "CC[C@H](C)[C@H](NC(=O)[C@H](CCC(=O)O)NC(=O)[C@H](CCC(=O)O)NC(=O)[C@H](Cc1ccccc1)NC(=O)[C@H](CC(=O)O)NC(=O)CN)C(=O)N1CC=C[C@H]1C(=O)NCC(=O)N[C@@H](CCC(=O)O)C(=O)N[C@@H](Cc1ccc(O)cc1)C(=O)N[C@@H](C)C(=O)O", "note": "(H-GDFEEI[ΔPro]GEYA-OH)", "values": [{"measurement": "Kd", "setting": "protein: thrombin alpha, PDB entry 1a3e", "result": "0.0035 µM (active)"}]}, {"molecule": "CC(C)[C@H](NC(=O)[C@H](Cc1ccc(O)cc1)NC(=O)[C@H](CC(N)=O)NC(=O)CN)C(=O)N[C@H](C(=O)N[C@H](C(=O)N[C@@H](Cc1ccc(O[P+](O)(O)O)cc1)C(=O)N[C@@H](C)C(=O)O)[C@@H](C)O)C(C)C", "note": "(H-GNYVVT[X1]A-OH)", "values": [{"measurement": "Kd", "setting": "protein: phosphotyrosine (pTyr) scaffold Fab, PDB entry 4jfx", "result": "0.36 µM (active)"}]}, {"molecule": "COc1cc2c(c(OC)c1OC)C1=CCC(=O)C(=O)C=C1[C@@H](NC(C)=O)CC2", "values": [{"measurement": "Kd", "setting": "protein: Bromodomain-containing protein 4, BRD4(1), PDB entry 4lys", "result": "46 µM (active)"}]}, {"molecule": "COc1cc(/C=C/CO)ccc1O", "values": [{"measurement": "Kd", "setting": "protein: Coniferyl alcohol 9-O-methyltransferase, PDB entry 4e70", "result": "5.26 µM (active)"}]}, {"molecule": "CC(C)[C@H](NC(=O)[C@H](Cc1ccc(O)cc1)NC(=O)[C@H](CC(N)=O)NC(=O)CNC(=O)[C@@H](N)CCCCN)C(=O)N[C@H](C(=O)N[C@H](C(=O)N[C@@H](CO[P+](O)(O)O)C(=O)N[C@@H](Cc1cnc[nH]1)C(=O)O)[C@@H](C)O)C(C)C", "values": [{"measurement": "Kd", "setting": "protein: phosphoserine (pSAb) scaffold Fab, PDB entry 4jfz", "result": "0.071 µM (active)"}]}, {"molecule": "CC(C)[C@H](NC(=O)[C@H](Cc1ccc(O)cc1)NC(=O)[C@H](CC(N)=O)NC(=O)CNC(=O)[C@@H](N)CCCCN)C(=O)N[C@H](C(=O)N[C@H](C(=O)N[C@H](C(=O)N[C@@H](Cc1cnc[nH]1)C(=O)O)[C@@H](C)O[P+](O)(O)O)[C@@H](C)O)C(C)C", "note": "(H-KGNYVVT[Thr(P(OH)3+)]H-OH)", "values": [{"measurement": "Kd", "setting": "protein: phosphoserine/threonine (pSTAb) scaffold Fab, PDB entry 4jg1", "result": "0.232 µM (active)"}]}, {"molecule": "CC(C)[C@H](NC(=O)[C@H](Cc1ccc(O)cc1)NC(=O)[C@H](CC(N)=O)NC(=O)CNC(=O)[C@@H](N)CCCCN)C(=O)N[C@H](C(=O)N[C@H](C(=O)N[C@@H](CO[P+](O)(O)O)C(=O)O)[C@@H](C)O)C(C)C", "values": [{"measurement": "Kd", "setting": "protein: phosphoserine/threonine (pSTAb) scaffold Fab, PDB entry 4jg0", "result": "0.172 µM (active)"}]}, {"molecule": "C[C@@H]1O[C@@H](Oc2c(-c3ccc(O)c(O)c3)oc3cc(O)cc(O)c3c2=O)[C@H](O)[C@H](O)[C@H]1O", "values": [{"measurement": "Kd", "setting": "protein: Ribosomal protein S6 kinase alpha-3, PDB entry 4gue", "result": "5.8 µM (active)"}]}, {"molecule": "Cc1cc(=N)c2ccccc2n1CCCCCCCC/C=C/N1c2ccccc2C(N)=CC1C", "note": "(centres undefined)", "values": [{"measurement": "Kd", "setting": "protein: Chitinase A, PDB entry 3arp", "result": "0.07 µM (active)"}]}, {"molecule": "Cc1cc(=N)c2ccccc2n1CCCCCCCCCCN1c2ccccc2C(N)=CC1C", "note": "(centres undefined)", "values": [{"measurement": "Kd", "setting": "protein: Chitinase A(W275G mutant), PDB entry 3art", "result": "37 µM (active)"}]}, {"molecule": "CC1=CC(N)c2ccccc2N1CCCCCCCCCCN1c2ccccc2C(N)=CC1C", "note": "(centres undefined)", "values": [{"measurement": "Kd", "setting": "protein: Putative regulatory protein, PDB entry 3vw0", "result": "21.2 µM (active)"}]}]}
